# Results published in PMC4336329 (PLoS ONE, 2015).
# About 14,000 (4.5%) of roughly 310,000 compounds showed an effect of 50% or more. Effects have a minus sign here. The full list was thinned out, with strong results kept by preference.
# Molecular target: human ether-à-go-go-related gene (hERG) potassium channel (human, UniProt Q12809)
# Experiment: primary screen, population patch clamp on CHO cells stably expressing hERG; higher = less effect of the substance
# 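Note: peak tail current of the secondary pulse compared with the same well before compound.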
# Chain of human ether-à-go-go-related gene (hERG) potassium channel (Q12809 whole entry, looked up): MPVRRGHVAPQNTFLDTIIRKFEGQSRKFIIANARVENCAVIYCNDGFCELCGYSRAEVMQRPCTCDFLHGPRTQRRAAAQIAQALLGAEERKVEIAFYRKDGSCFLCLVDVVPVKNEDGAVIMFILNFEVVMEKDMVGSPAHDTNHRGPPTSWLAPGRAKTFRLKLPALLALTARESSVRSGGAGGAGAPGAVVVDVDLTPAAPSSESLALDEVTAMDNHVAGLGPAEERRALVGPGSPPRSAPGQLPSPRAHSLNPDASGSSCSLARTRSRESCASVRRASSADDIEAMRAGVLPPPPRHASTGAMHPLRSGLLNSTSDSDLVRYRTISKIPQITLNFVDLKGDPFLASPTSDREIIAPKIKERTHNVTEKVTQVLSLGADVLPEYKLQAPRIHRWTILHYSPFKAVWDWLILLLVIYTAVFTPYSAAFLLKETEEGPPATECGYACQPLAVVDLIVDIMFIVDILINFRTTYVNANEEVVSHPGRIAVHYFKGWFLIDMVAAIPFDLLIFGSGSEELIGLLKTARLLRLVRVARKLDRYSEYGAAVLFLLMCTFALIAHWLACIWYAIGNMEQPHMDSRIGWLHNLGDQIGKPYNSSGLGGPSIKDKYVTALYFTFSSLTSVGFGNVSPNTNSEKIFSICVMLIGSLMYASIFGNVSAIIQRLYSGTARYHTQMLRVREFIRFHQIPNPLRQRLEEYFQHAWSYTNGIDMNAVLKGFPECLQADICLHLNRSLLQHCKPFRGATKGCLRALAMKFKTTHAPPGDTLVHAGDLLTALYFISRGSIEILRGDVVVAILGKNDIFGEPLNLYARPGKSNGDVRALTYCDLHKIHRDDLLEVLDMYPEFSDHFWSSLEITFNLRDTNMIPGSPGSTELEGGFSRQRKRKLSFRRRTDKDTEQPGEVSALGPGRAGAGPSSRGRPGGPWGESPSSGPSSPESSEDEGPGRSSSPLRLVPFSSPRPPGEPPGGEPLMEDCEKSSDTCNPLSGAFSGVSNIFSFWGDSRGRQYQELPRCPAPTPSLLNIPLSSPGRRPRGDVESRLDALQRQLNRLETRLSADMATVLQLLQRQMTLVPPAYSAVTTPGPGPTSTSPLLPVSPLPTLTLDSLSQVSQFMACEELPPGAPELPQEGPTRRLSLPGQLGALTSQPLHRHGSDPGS
row,SMILES,"hERG current change (%, negative = inhibition) at 10uM"
1,CCOC(=O)N1CCC(NC(=O)c2cc(C(=O)NC3CCCC3)ccc2CO)CC1,12.9%
2,COC(=O)c1cn(S(=O)(=O)c2ccccc2)c2ccccc12,13%
3,O=C(NCc1cccc(C(F)(F)F)c1)C1CCCN(c2cnccn2)C1 (stereo not drawn),-61%
4,COc1ccccc1N1CCN(C(=O)C2CCCN(c3ncnc4c3nc3n4CCCCC3)C2)CC1 (stereo not drawn),-12.5%
5,CCCOc1ccccc1C1CC(=O)NC2=C1C(=O)CCC2 (stereo not drawn),-1.24%
6,CC(NC(N)=O)C(=O)OCC(=O)c1ccc(-c2ccccc2)cc1 (stereo not drawn),10.8%
7,COc1ccc2nc(C)cc(Nc3cccc(C(=O)O)c3)c2c1,21.7%
8,COc1ccc(S(=O)(=O)N2CCC(N3CCCC3)CC2)cc1,22.3%
9,CC1(C)Cc2c(cnn2-c2ccc(F)cc2)C(NC(=O)CCn2cncn2)C1 (stereo not drawn),-69.1%
10,Cc1cc(C)n(CCC(=O)Nc2cccc(F)c2)n1,5.83%
11,O=C(C[n+]1ccc2ccccc2c1)c1ccccc1.[Br-],-22.5%
12,Cc1ccc(/C=N/NC(=O)c2cc(-c3cccnc3)nc3ccccc23)cc1,-5.06%
13,CC(CNC(=O)CCC(=O)N1CCOc2ccccc21)c1ccccc1 (stereo not drawn),-9.84%
14,O=C(NC1CC1)C1CCN(C2CCN(C(=O)/C=C/c3cccc(F)c3F)CC2)CC1,-22.1%
15,CCOC(=O)C1(CCCc2ccccc2)CCN(C(=O)CN2C(=O)CSC2=O)CC1,-4.63%
16,COc1c(C)cccc1C(=O)Nc1cc(Cl)ccc1N1CCOCC1,7.1%
17,C=CCN(C(=O)CCC(=O)Nc1cc(C)on1)C(C(=O)NC1CCCC1)c1ccc(CC)cc1 (stereo not drawn),-17.5%
18,COc1cccc(OC)c1C(=O)Nc1ccc(CN2CCCCC2)cc1,10.6%
19,Cc1cc(C)cc(NC(=O)CCn2ccnc2)c1,3.41%
20,Cc1cc(Br)c(S(=O)(=O)NCc2ccncc2)cc1C,7.87%

row,SMILES,"hERG current change (%, negative = inhibition) at 10uM"
1,Cl.OC(COCc1ccc(Cl)cc1)CN1CCc2ccccc2C1 (stereo not drawn),-70.4%
2,COc1cccc(N2CCN(C(=O)CN(C)S(=O)(=O)c3ccc4c(c3)c(=O)n(C)c(=O)n4C)CC2)c1,-10.8%
3,COc1ccc(CN2CCN(Cc3ccc(CO)o3)CC2CCO)cc1C (stereo not drawn),-8.64%
4,CC12CCC(C(=O)N3CCN(c4ncccn4)CC3)(c3nc4ccccc4nc31)C2(C)C (stereo not drawn),-20.2%
5,O=C(NCCc1ccccc1)c1ccc(CS(=O)(=O)c2ccc(Br)cc2)o1,10.2%
6,COc1ccc(/C=C(/NC(=O)c2ccc([N+](=O)[O-])cc2)C(=O)NC(C)(C)C)cc1,-40.8%
7,CCOC(=O)C1=C(C)NC(SCC(N)=O)=C(C#N)C1c1cccs1 (stereo not drawn),-13.2%
8,CCCc1c(C(=O)N/N=C/c2ccccc2C(F)(F)F)nnn1-c1nonc1N,11.8%
9,O=C(Nc1cccnc1)c1ccc([N+](=O)[O-])s1,-20.1%
10,Cc1ccc(NC(=O)CN2CCN(c3ccccn3)CC2)c(Cl)c1,-1.57%
11,CCOc1cc(C(=O)N2CCCN(C)CC2)cc(OCC)c1OCC,14.8%
12,COC(=O)c1cc(S(=O)(=O)NCC2CCN(CCc3ccc(OC)cc3)CC2)cn1C,-61.2%
13,COc1cccc2cc(/C(C)=N/NC(=O)c3ccco3)oc12,-52.2%
14,Cc1ccc(C(=O)n2cnnc2N)cc1C,-0.0756%
15,CCCn1nnnc1NCc1ccc(N(C)C)cc1,1.95%
16,COc1ccc(C(=O)NC2CCN(CC(=O)Nc3cccc(OC)c3)CC2)cc1,-25.4%
17,O=C(CSc1nnc(SCc2ccc(Cl)cc2)s1)N1CCN(C(=O)c2ccco2)CC1,-33.7%
18,CC(C)CC(=O)C(=O)[O-].[Na+],-0.864%
19,O=C(NNc1nc(-c2ccccc2)cs1)c1cccs1,10.7%
20,O=C(NCc1nc2ccccc2[nH]1)C1=C[C@@H](c2ccccc2)C[C@@H](OCCCCO)O1,-46.5%

row,SMILES,"hERG current change (%, negative = inhibition) at 10uM"
1,CCOC(=O)C1(Cc2ccccc2C(F)(F)F)CCN(C(=O)c2cc(C(C)=O)n[nH]2)CC1,-57.2%
2,Cc1cccc(NC(=O)C2CCN(C(=O)c3ccc(Cl)cc3)CC2)n1,-51.5%
3,O=C(CCc1ccccn1)N1CCCC(N2CCN(c3cccc(C(F)(F)F)c3)CC2)C1 (stereo not drawn),-68.2%
4,COc1ccc(C(=O)N/N=C(\C)c2ccc3c(c2)C2C=CCC2C(c2ccccc2)N3)cc1 (stereo not drawn),-1.79%
5,O=C(C1CCCN(Cc2ccc3c(c2)OCO3)C1)N1CCCC1.O=C(O)C(=O)O (stereo not drawn),9.26%
6,CCS(=O)(=O)N1CCCC(C(=O)NCCc2ccc(OC)c(OC)c2)C1 (stereo not drawn),13.1%
7,CCOc1cc(CNC(CC)CO)ccc1OCC(=O)Nc1cccc(C(F)(F)F)c1 (stereo not drawn),-68.3%
8,Br.CCCCCCCn1c(=N)n(CC(=O)c2ccco2)c2ccccc21,-70.6%
9,Cc1csc(SCC(=O)Nc2nnc(C)s2)n1,15%
10,O=C(COC(=O)c1ccc(Cl)c(S(=O)(=O)N2CCCC2)c1)NCc1cccs1,-39.8%
11,Cc1c(Cl)cccc1NC(=O)CCC(=O)NNC(=O)c1ccco1,18.3%
12,Cc1cc(C)nc(N/N=C/c2cn[nH]c2-c2ccc(F)cc2)n1,8.66%
13,CN1CCN(c2nc3c(c(=O)[nH]c(=O)n3C)n2CCSc2nnnn2-c2ccccc2)CC1,-17%
14,CCN(CC)C(=O)CSc1ccccc1N,13%
15,NC(=O)c1ccc(NC(=O)CSc2nnc(-c3ccncc3)n2Cc2ccco2)cc1,2.42%
16,CCCCNC(=O)CSc1nc2cc3c(cc2c(=O)n1CCCC(=O)NCCc1ccc(OC)c(OC)c1)OCO3,1.71%
17,Cc1cc(C)n2nc(C)c(-c3ccc(Cl)cc3)c2n1,27.1%
18,Cc1ccc(C)c(S(=O)(=O)N2CCN(CC(=O)Nc3ccc4c(c3)OCCO4)CC2)c1,-13.9%
19,CCC(=O)N1CCN(c2ccc(NC(=S)NC(=O)COc3ccccc3)cc2)CC1,-21.6%
20,O=C(Nc1ccccc1)c1ccc[n+](Cc2ccc([N+](=O)[O-])cc2)c1.[Br-],-4.25%
